AMA1-RON2 inh: inhibitors of Plasmodium falciparum AMA1-RON2 interaction. hit rate 0.2% among 360,000. AID 720542. AlphaScreen AMA1-biotinylated RON2 peptide binding. Potency, µM (titrated, usually from 58.2 µM), most hits filed as inhibitors; active = well fitted inhibition curve with a large enough effect; inconclusive = small, poorly fitted or top-dose-only effect; inactive = no such curve, though single readings can be large or run the other way; also: nearly all actives have a fitted effect of over 45% in size
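AMA1 (3D7) with his tag at 25 nM final met compounds first, then biotinylated RON2 peptide at 25 nM; detection used donor plus acceptor beads, 10 µg/mL apiece, read by AlphaScreen after 30 min at room temperature.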
SARS PLpro yeast-1: blocks SARS-CoV papain-like protease in a yeast assay. S. cerevisiae expressing SARS-CoV PLpro, growth rescue. Potency, µM (titrated, usually from 32.9 µM), hits mostly activators. hit rate 0.19% among 330,000. AID 485353; also: nearly all actives have a fitted effect of over 55% in size
NS1 inh: blocks influenza NS1 protein function; Potency, µM (titrated, usually from 46.1 µM); hit rate 0.4% among 270,000; also: actives are rising curves; nearly all actives have a fitted effect of over 50% in size
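Compounds were scored for reversing the slow growth caused by influenza A NS1 in S. cerevisiae, measured by optical density at 600 nm. Assay medium contained 2% galactose at pH 6.0; NS1-free yeast of the same strain were the positive control.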
SARS PLpro yeast-2: Validates SARS-CoV PLpro inhibitor hits in yeast; shares compounds with SARS PLpro yeast-1; yeast expressing SARS-CoV PLpro, growth phenotype rescue; calls only; hit rate 19% among 1,000; AID 652038; call rule not given here
A number is an active result; n = inactive; u = inconclusive; x = no result shown; + = active, no number; [ ] = dose if it differs, or a comment. Most compounds without a hit are left out; they make up all but 0.65% or so of the library. Unless noted, calls follow the shape of the full dose curve.

SMILES	AMA1-RON2 inh	SARS PLpro yeast-1	NS1 inh	SARS PLpro yeast-2
O=C(Cn1cnc2c(NCc3ccccc3)ncnc21)NCCCc1ccccc1	n	n	x	x
C/C(=N\NC(=O)c1cc(-c2cccc(OC(C)C)c2)nc2ccccc12)c1cccnc1	n	n	n	x
CC(=O)N1c2ccc(S(=O)(=O)N3CCCC(C(=O)NC4CCCC(C)C4C)C3)cc2CC1C (configuration not stated)	n	n	n	x
COc1ccc2[nH]c3c(=O)n(CCCN4CCOCC4)cnc3c2c1	n	n	n	x
COc1ccc(F)cc1S(=O)(=O)n1nnc2ccccc21	n	n	n	x
O=C(Nc1nc(-c2ccccc2)cs1)C1COc2ccccc2O1 (configuration not stated)	n	n	n	x
Cc1sc2ncnc(N/N=C/c3ccccc3O)c2c1C	n	1.12µM	n	u
Cc1ccc(CN2CCN(/N=C/c3ccc(C(F)(F)F)cc3)CC2)c(C)c1	n	u	n	n
Cc1ccc(OCC(=O)NC2CCS(=O)(=O)C2)c(C)c1 (configuration not stated)	n	n	n	x
COc1ccc(N(CC(=O)Nc2nccs2)S(=O)(=O)c2c(C)nn(C)c2C)cc1	n	u	n	n
O=C(/C=C/c1ccc(Br)o1)NCc1ccccc1	n	n	n	x
COc1ccc(COC(=O)C2=C(C)NC(=O)NC2c2cc(OC)ccc2OC)cc1 (configuration not stated)	n	n	n	x
COC(=O)c1ccc(Oc2c(C)oc3cc(OCc4cnn(-c5ccccc5)c4)ccc3c2=O)cc1	n	n	n	x
CCc1nnc(N/N=C/c2cc(Br)c(O)cc2O)n1N	n	n	n	x
CCOC(=O)C1=CCN(S(=O)(=O)c2ccccc2C)C1c1ccc(Cl)c(Cl)c1 (configuration not stated)	n	x	x	x
CCCN(CC(=O)Nc1ccc(C)cc1Br)CC(=O)Nc1ccc(F)c(F)c1F	n	u	n	n
Cc1cc(C)c2nc(NC(=O)C3CSC4(C)CCC(=O)N34)sc2c1 (configuration not stated)	n	n	x	x
COc1ccc2oc(C(=O)OCC(=O)N(C)CC(=O)Nc3ccc(F)cc3)c(C)c2c1	n	u	x	n
CCCCN(C)Cc1c(C)[nH]c2ccc(OCC)cc2c1=O	n	u	n	n
CCN(CC(=O)Nc1ccccc1C(F)(F)F)C(=O)c1ccc(N2CCCC2=O)cc1	n	n	x	x
CC1=C(C(=O)N2CCc3ccccc32)C2(CCC(C)CC2)OC1=O (configuration not stated)	n	u	n	n
CNC(=O)N(C1=NCCCCC1)c1ccc(Br)cc1	n	x	n	n
CN(C)c1cccc(C(=O)N/N=C/c2ccsc2)c1	n	20µM	n	n
CCN(CC)S(=O)(=O)c1ccc(S(=O)(=O)N2CCCC2C(=O)O)cc1 (configuration not stated)	n	22µM	n	n
C[C@H](OC(=O)c1[nH]cnc1C(=O)N1CCN(C(=O)OC(C)(C)C)CC1)c1ccccc1	n	n	x	x
SMILES	AMA1-RON2 inh	SARS PLpro yeast-1	NS1 inh	SARS PLpro yeast-2
CCCN(CC(=O)Nc1ccccc1C)C(=O)CCN1C(=O)c2cccc([N+](=O)[O-])c2C1=O	u	n	x	x
COc1ccc(C(=O)NCc2ccc3c(c2)cc(C)n3C)cc1OC	n	n	x	x
Cc1ccc(C(=O)NCC(=O)OC(C)C(=O)NC2CCCc3ccccc32)cc1 (configuration not stated)	n	n	x	x
CC(=O)Nc1ccccc1NC(=O)C/C(C)=N/NC(=O)Cc1cccc2ccccc12	n	n	n	x
Cc1ccc(S(=O)(=O)N2CCC(C(=O)NCCCN3CCCC3=O)CC2)cc1C	n	n	n	x
CCOC(=O)c1[nH]cnc1C(=O)N1CCN(C(=O)OC(C)(C)C)CC1	n	u	x	u
CCC(=O)N1CCC1(C)C(=O)Nc1cccc(OC)c1 (configuration not stated)	n	x	x	x
O=S(=O)(c1ccc(OCC(O)CN2CCN(c3ccccc3)CC2)cc1)N1CCOCC1 (configuration not stated)	n	u	n	n
O=C(O)COc1ccccc1	n	n	x	x
O=C(CN1CCN(c2ncccn2)CC1)Nc1ccccc1-n1cccc1	n	14.1µM	n	n
CN(CC(=O)NCC1CCCCC1)CC(=O)Nc1ccccc1Br	n	n	x	x
O=C(COC(=O)Cc1ccc(Cl)cc1)NCc1ccco1	n	n	x	x
C/C(=N\NC(=O)c1cc(-c2cccnc2)nc2ccccc12)c1ccc(O)cc1O	n	u	u	n
O=[N+]([O-])c1ccccc1/C=N/N1CCN(c2ccncc2S(=O)(=O)N2CCCCC2)CC1	n[11.6 µM]	n	n	x
CCOC(=O)C(=Cc1c[nH]c2ccc(S(=O)(=O)N(C)C)cc12)C(=O)OCC	n	n	n	x

Screening results as filed in PubChem BioAssay.
